The list is not random: actives were taken first. Their share in the collection is about 2.4%.
POLK inh = blocks human DNA polymerase kappa activity; hit rate 0.53% among 400,000; Potency, µM (doses to about 107 µM), without a hit: at the top dose activity, negative = inhibition, actives largely listed as inhibitors; AID 588579; purified Pol kappa, fluorescent DNA synthesis assay, 10 min; Q9UBT6; note: % is set by controls: 0 for no effect and ±100 for the full control effect
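Inhibition of 10 nM Pol kappa is measured by a fluorescent read-out at 0 and 10 min following addition of 50 nM substrate (final), with a 15-min room-temperature compound preincubation.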
POLI inh = blocks human DNA polymerase iota activity; Potency, µM (titrated, usually from 115 µM), inactives show top-dose activity, negative = inhibition, most hits filed as inhibitors; Q9UNA4; Pol iota fluorescent replication assay, 10 min; hit rate 1% among 390,000
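Fluorescent replication assay read twice, at 0 min and 10 min after adding 50 nM (final) substrate. Enzyme (10 nM) and compounds were first incubated 15 min at room temperature; enzyme-free buffer wells were negative controls.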
FEN1 inhibitor = inhibitors of human flap endonuclease 1 | P39748 | Recombinant FEN1 flap cleavage, fluorescence, 15 min | Potency, µM (titrated, usually from 114 µM), inactives show top-dose activity change, negative = inhibition, actives largely listed as inhibitors | hit rate 0.35% among 390,000 | AID 588795; note: % is set by controls: 0 for no effect and ±100 for the full control effect; nearly all actives have a fitted effect of over 65% in size
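Nuclease activity of 10 nM FEN1 was measured after 15 min of room-temperature exposure to titrated compounds, by adding 50 nM flap substrate and reading plates at 0 and 15 min.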
WRN helicase inh-1 = inhibitors of human WRN helicase | Q14191 | WRN helicase unwinding, fluorescent forked duplex, kinetic | Potency, µM (highest dose often 114 µM), without a hit: at the top dose activity change, negative = inhibition, most hits filed as inhibitors | hit rate 0.46% among 360,000 | AID 651768; note: % is set by controls: 0 for no effect and ±100 for the full control effect; nearly all actives have a fitted effect of over 55% in size
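Kinetic red-fluorescence monitoring (525/598 nm) tracks WRN helicase activity after 100 nM fluorophore-quencher forked duplex and 2 mM ATP are added to 20 nM enzyme pretreated 15 min at room temperature with compound.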
POLH inh = blocks human DNA polymerase eta activity; AID 588591; Potency, µM (doses to about 114 µM), for inactives: at the top dose activity change, negative = inhibition, usual class: inhibitors; recombinant Pol eta, fluorescent DNA replication assay; Q9Y253; hit rate 1.2% among 390,000; note: % is set by controls: 0 for no effect and ±100 for the full control effect
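Fluorescent replication assay: 50 nM final substrate added after a 15 min room-temperature compound preincubation with 10 nM enzyme. Signal taken at 0 min and again at 10 min.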
Pol beta inh = blocks human DNA polymerase beta activity. P06746. Pol beta primer extension/strand displacement, fluorescence kinetic. Potency, µM (doses to about 114 µM), for the others: at the top dose activity change, negative = inhibition, usual class: inhibitors. hit rate 1.3% among 340,000; note: % is set by controls: 0 for no effect and ±100 for the full control effect
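Enzyme-only controls used 10 nM Pol beta; buffer lacking enzyme served as negative control. Compound preincubated 15 min, then 50 nM substrate added; 0 and 10 min reads at room temperature.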
WRN helicase inh-2 = WRN helicase inhibition, cherry-pick retest. Potency, µM (highest dose often 57.1 µM), inactives show top-dose activity, negative = inhibition, hits mostly inhibitors. WRN helicase DNA unwinding, fluorescence kinetic. hit rate 63% among 610. shares compounds with WRN helicase inh-1; note: nearly all actives have a fitted effect of over 65% in size
TO displacement = binds DNA, flagged in WRN inhibitor counterscreen. shares compounds with WRN helicase inh-1. AID 720499. hit rate 10% among 610. Potency, µM (titrated, usually from 57.1 µM), for the others: at the top dose activity change, negative = inhibition, most hits filed as inhibitors. thiazole orange DNA binding displacement, fluorescence;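 note: drop in dye fluorescence marks compound binding to DNA; % is set by controls: 0 for no effect and ±100 for the full control effect; nearly all actives have a fitted effect of over 60% in size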
BLM counter = BLM helicase inhibition, WRN selectivity check; Potency, µM (top dose mostly 57.1 µM), for inactives: at the highest dose activity change, negative = inhibition, most hits filed as inhibitors; AID 720503; Recombinant BLM helicase DNA unwinding, red fluorescence; hit rate 60% among 610; shares compounds with WRN helicase inh-1; note: nearly all actives have a fitted effect of over 60% in size
* = called active by the depositor; i = inactive; ? = inconclusive; · = no result shown; [ ] = remark or other dose. Calls come from the whole dose curve; as a rule, active = well fitted curve in the direction sought with a large enough effect; inconclusive = small, poorly fitted or top-dose-only effect, or another doubt; inactive = no such curve, though single readings can be large; an effect the other way counts as inactive or inconclusive. Potency is the fitted concentration of half-maximal effect.

SMILES	POLK inh	POLI inh	FEN1 inhibitor	WRN helicase inh-1	POLH inh	Pol beta inh	WRN helicase inh-2	TO displacement	BLM counter
O=C(O)c1cc2ccccc2c2c1C(=O)c1ccccc1-2	·	·	·	-11.7%	-4.9%	·	·	·	·
COc1ccc(-c2csc(NC(=S)NC(=O)c3cccs3)n2)cc1OC	-11.4%	?	-35.0%	?	20µM*	?	?	?	?
COc1ccc(C(=O)Nc2cccc(-c3cn4ccsc4n3)c2)c(OC)c1	-7.6%[60.1 µM]	-0.5%	-20.3%	·	-14.7%	21.7%	·	·	·
Cc1ccc2nc(CCl)[n+]([O-])c(-c3ccccc3)c2c1	-6.5%	-16.4%	4.6%	79.4µM*	-9.7%	19.0%	-1.2%	-1.8%	-10.7%
COc1ccc(Nc2c(-c3ccc(C)o3)nc3cc(C)ccn23)cc1	-1.0%	4.6%	1.9%	·	-13.1%	-0.6%	·	·	·
COc1ccc(NC(=O)/C(Cl)=C(/Cl)S(=O)(=O)Cc2ccccc2)cn1	-8.0%	?	-16.1%	11.9µM*	?	3.6%	?	-11.4%	-29.6%
CCNc1ncc2nc(C)c(=O)n(Cc3cccs3)c2n1	0.5%[60.1 µM]	·	·	·	·	·	·	·	·
COc1ccccc1OCCSc1nc(-c2ccc(C(C)(C)C)cc2)nc2cc(=O)[nH]n12	-5.5%	-18.5%	-26.5%	·	?	12.0%	?	?	27.1µM*
Brc1ccc(/C=C2\C=Cc3ccccc32)cc1	-16.9%	25.4%	-0.2%	·	·	·	·	·	·
COc1ccc(NC(=O)CN(C)CC(=O)Nc2ccccc2SC)cc1	-4.0%	8.6%	-1.5%	28.2µM*	-9.4%	-18.5%	-13.2%	-8.8%	-20.9%
Cc1ccc(NC(=O)/C=C/c2ccc(Cl)cc2)c(Br)c1	-10.6%[60.1 µM]	-20.6%	-12.2%	·	-1.1%	34.9%	·	·	·
Cc1ccc(N=Cc2cc(Cc3ccccc3Cl)cc([N+](=O)[O-])c2O)c(O)c1	-80.5%	?	-31.7%	28.2µM*	50.1µM*	15.8µM*	24.1µM*	?	21.5µM*
O=C(Oc1ccccc1)N1CCC[C@@]2(CCN(c3ccccc3)C2)C1	2.6%[60.1 µM]	·	·	·	·	·	·	·	·
O=C(CCc1nc2sc3c(c2c(=O)[nH]1)CCCC3)NCCc1ccc(Cl)cc1	·	·	·	-6.1%	-6.3%	·	·	·	·
O=C(CSc1ccc(Cl)cc1)Nc1cccc(-c2nc3ccccc3[nH]2)c1	-29.0%	?	-12.5%	-18.6%	?	-12.1%	·	·	·
COc1ccc2c(c1)c(=O)c(S(=O)(=O)c1ccccc1)cn2CC(=O)Nc1ccc(C)c(Cl)c1	-6.3%	34.8%	-2.4%	·	-22.1%	4.4%	·	·	·
O=C(O)COc1ccccc1/C=N/NC(=O)c1cc(-c2ccc(Cl)cc2)nc2ccccc12	-1.5%	-17.9%	?	?	?	-5.8%	?	?	27.1µM*
CCOC(=O)c1ccc(S(=O)(=O)N2CCN(c3nc(-c4ccccc4)nc4ccccc34)CC2)cc1	-15.6%	6.9%	-6.8%	·	·	·	·	·	·
COc1cccc(OCCOc2ccc(/C=C3\C(=N)N4N=C(S(C)(=O)=O)SC4=NC3=O)cc2OC)c1	-30.8%	?	10.6%	-21.7%	-16.0%	-29.4%	·	·	·
O=C(O)c1ccccc1-c1ccc(/C=C/c2cc(C(F)(F)F)[nH]c(=O)n2)o1	?	?	-31.9%	79.4µM*	50.1µM*	?	24.1µM*	i	-16.8%

Screening results from PubChem BioAssay.
